# An excerpt weighted towards active compounds, which were near 1.4% of everything screened.
# BH1578 lux ind = inducers of Vibrio cholerae quorum light production without autoinducers. AID 588436. V. cholerae BH1578 lux reporter, luminescence, 6 h. activation, % at 18.7 µM. 0.16% of 350,000 active; in the data active = activation mostly above about 9.7%, no sharp cut-off
# FadD28 FP inh = blocks FadD28 binding to the bisubstrate probe. fluorescence polarization. inhibition, % at 12.5 µM. 0.22% of 360,000 active. AID 588549; in the data active = inhibition above about 8.5%, passing the limit was not always enough
# SSB-PriA inh = inhibitors of Klebsiella pneumoniae PriA binding to SSB C-terminal tail. AID 1272365. AlphaScreen SSBct-PriA binding, biotinylated peptide. inhibition, % at 33 µM. 0.6% of 430,000 active; in the data active = inhibition mostly above about 37%, no sharp cut-off; inactive = mostly below about 20%
# PrPC TRFRET = inhibitors of human cell surface prion protein PrPC; TR-FRET read-out; inhibition, % at 13.8 µM; 0.43% of 370,000 active; AID 720596; in the data active = inhibition above about 24%
# PrP 5UTR inh = suppresses PrP 5' UTR mRNA reporter expression | cell-based PrP 5' UTR mRNA reporter, plate reader | inhibition, % (no concentration beside the values) | 0.35% of 340,000 active; in the data active = inhibition above about 52%
# A number is an active result; i = inactive; nt = not tested or not shown; + = active, no number.
SMILES,BH1578 lux ind,FadD28 FP inh,SSB-PriA inh,PrPC TRFRET,PrP 5UTR inh
CCc1c(C(=O)NC2CCCc3ccccc32)[nH]c(C)c1C(C)=O (stereo unspecified),i,i,i,i,i
O=C(NN=Cc1cc(O)ccc1Br)c1cccnc1,nt,nt,46,nt,nt
Cc1cccc2sc(OC3CN(C(=O)Nc4ccccc4C(F)(F)F)C3)nc12,nt,nt,i,nt,nt
O=C(CSC1CCCC1)NCC1CCN(C(=O)Oc2ccccc2)CC1,nt,nt,i,nt,nt
CC1CCN(CC(O)CN2c3ccccc3Sc3ccccc32)CC1 (stereo unspecified),i,i,i,nt,nt
O=C(c1ccc(Br)cc1)c1ccc(N2CCOCC2)c([N+](=O)[O-])c1,nt,nt,82,nt,nt
C=CCNC(=O)CSc1nnnn1-c1cccc(OC)c1,nt,nt,i,nt,nt
COc1ccc(-[n+]2c(-c3ccccc3)cc(-c3ccc(C)cc3)cc2-c2ccccc2)cc1,i,i,i,29,i
CCOC(=O)c1ccc(CNCc2ccccc2)cc1,i,i,i,i,i
CCOc1ccc(S(=O)(=O)N2CCN(C(=O)c3cc([N+](=O)[O-])ccc3N3CCOCC3)CC2)cc1,i,i,i,i,i
CCOC(=O)CSc1nc2ccccc2n2c(C)nnc12,i,i,i,i,i
O=C(NCc1ccccc1)c1cc2cc([N+](=O)[O-])ccc2s1,nt,nt,i,nt,nt
O=C(NCCNc1ccc(Nc2ccccn2)nn1)[C@@H]1CCCO1,nt,nt,52,nt,nt
O=[N+]([O-])c1ccc(C(=Nc2cccc3ccccc23)N2CCOCC2)cc1,i,i,48,i,i
O=S(=O)(c1ccc(Cl)cc1)N1CCN=C1SCc1cccc(Cl)c1,i,i,101,i,i
O=S(=O)(Cc1ccccc1Cl)NCC1CCN(C2CCCC2)CC1,nt,nt,i,nt,nt
N#Cc1ccc2nc(-c3ccc(CN4CCC(n5c(=O)[nH]c6ccccc65)CC4)cc3)c(-c3ccccc3)nc2c1,nt,nt,nt,i,nt
COc1ccc(N=NC2C(=O)N(c3ccccc3)N=C2C)cc1 (stereo unspecified),i,i,43,i,i
CC(C)(C)NC(=O)N1CCC(CNS(=O)(=O)c2ccccc2OC(F)(F)F)CC1,nt,nt,i,nt,nt
C#CCn1c(=NC(=O)c2ccc3ncsc3c2)sc2cccc(Cl)c21,nt,nt,i,nt,nt
COc1ccc(Cl)cc1S(=O)(=O)Nc1ccc2c(c1)N(C(=O)C1CC1)CC2,nt,nt,i,nt,nt
CN1c2ccccc2C(C)(C)C12C=Cc1cc(O)ccc1O2 (stereo unspecified),i,i,39,i,i
O=Cc1ccc(Sc2cccc3cccnc23)o1,nt,nt,104,nt,nt
O=C(NCc1cccnc1)N(c1ccccc1)c1ccccc1,nt,nt,37,nt,nt
Nc1nc(-c2ccccn2)nc(N)c1Cc1c(F)cccc1Cl,i,i,i,i,i
SMILES,BH1578 lux ind,FadD28 FP inh,SSB-PriA inh,PrPC TRFRET,PrP 5UTR inh
Cc1cc(O)cc(=O)[nH]1,nt,nt,i,nt,nt
Cc1cccc(N=Cc2cc3c(cc2[N+](=O)[O-])OCO3)c1,i,i,45,i,i
O=C(O)CCc1ccc(O)c2ncccc12,nt,nt,114,nt,nt
Cc1ccc2[nH]c3c(N4CCN(Cc5ccccc5)CC4)ncnc3c2c1,i,i,i,29,i
c1ccc(CN2CCN(c3ncnc4c3[nH]c3ccccc34)CC2)cc1,i,i,i,56,i
O=C1c2cc(Br)ccc2N(Cc2ccc(Br)cc2)S(=O)(=O)C1c1cc(Cl)c(Cl)cc1[N+](=O)[O-] (stereo unspecified),i,30,i,nt,i
Cc1ccc(Cl)c(OC(=O)c2ccc(N3CCOCC3)c([N+](=O)[O-])c2)c1,i,i,45,i,i
COc1ccc(CC(=O)Oc2ccccc2[N+](=O)[O-])cc1,i,i,i,i,i
O=C(Nc1nnc(-c2ccno2)o1)c1sc2ccccc2c1Cl,nt,nt,i,nt,nt
COc1cccc(NC(=O)c2ccc(NS(=O)(=O)c3cccs3)cc2)c1,i,i,i,i,i
NS(=O)(=O)c1ccc(CCNC(=O)Cc2csc(Nc3ccc(F)cc3)n2)cc1,nt,nt,i,nt,nt
CCCN1CCCc2cc(CCNS(=O)(=O)c3cccc(F)c3)ccc21,nt,nt,65,nt,nt
COc1ccc(CCNc2nc(-c3ccncc3)cs2)cc1OC,i,i,i,i,i
NC(=S)N/N=C(\c1ccccc1)c1ccccn1,nt,nt,+,nt,nt
O=C(O)c1[nH]c2ccccc2c1C(c1c(F)cccc1Cl)c1c(C(=O)O)[nH]c2ccccc12,i,24,i,i,i
CN(C)CCN(C(=O)c1ccc(C(=O)c2ccccc2)cc1)c1nc2cc3c(cc2s1)OCCO3,i,i,49,i,i
CC(C)CN(C1CCS(=O)(=O)C1)S(=O)(=O)c1ccc(Cl)c([N+](=O)[O-])c1 (stereo unspecified),nt,nt,41,nt,nt
O=C(NCCCn1ccnc1)c1cc2n(n1)CCCO2,nt,nt,34,nt,nt
O=C(c1cc2ccccc2o1)N1CCN(S(=O)(=O)/C=C/c2ccccc2)CC1,i,i,i,i,i
Cc1ccc(NC(=O)CSc2ncnc3ccccc23)cc1Cl,nt,nt,i,nt,nt

# Screening data: PubChem, several laboratories
